Source: PubChem BioAssay (Tox21)
Calls of active or inactive are those of the source. Unless noted, calls follow the shape of the dose curve; as a rule, active = well fitted curve in the direction sought with a large enough effect in the repeat runs; inconclusive = weak or mixed curves; inactive = no such curve, though single readings can be large; an effect the other way counts as inactive or inconclusive.

Experiments:
[1] = qHTS assay to identify small molecule antagonists of the thyroid receptor (TR) signaling pathway - cell viability counter screen (AID 743064); also: nearly all actives have a fitted effect of over 50% in size; also: potency is read from the fitted curve at half-maximal effect
Method in brief: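 CellTiter-Fluor readout, 30 min at 37 °C/5% CO2, following 23.5 h incubation of GH3.TRE-Luc cells with test compound and 1 nM T3 (final).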

[2] = qHTS assay to identify small molecule antagonists of the thyroid receptor (TR) signaling pathway (AID 743065); also: nearly all actives have a fitted effect of over 55% in size; also: potency is read from the fitted curve at half-maximal effect
Method in brief: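 GH3.TRE-Luc rat pituitary cells (two TREs driving luciferase) were dosed with compound, then stimulated with 1 nM T3 (final) for 23.5 h at 37 C. ONE-Glo luminescence was the read-out, with CellTiter-Fluor fluorescence as the cytotoxicity counter-screen.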

[3] = system: thyroid hormone receptor (rat, GH3 cells); test: qHTS assay to identify small molecule agonists of the thyroid receptor (TR) signaling pathway (AID 743066; calls by dose curve)
[4] = biological target: Estrogen receptor (Homo sapiens) (UniProt P03372); test: qHTS assay to identify small molecule antagonists of the estrogen receptor alpha (ER-alpha) signaling pathway (AID 743069; active = well fitted curve in the direction sought with a large enough effect in the signal ratio in the repeat runs, not every such curve was filed as active; inconclusive = weak or mixed curves, or effect the other way; inactive = no such curve, though single readings can be large or run the other way; the % refers to the signal ratio; also: potency is read from the fitted curve at half-maximal effect)
Method in brief: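 Reporter cells (ER-alpha-bla, HEK293 background) are conditioned overnight in stripped-serum medium (2% charcoal-stripped FBS). Compound and 17beta-estradiol exposure runs 18 hr at 37C, 5% CO2.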

[5] = qHTS assay to identify small molecule antagonists of the estrogen receptor alpha (ER-alpha) signaling pathway - cell viability counter screen (AID 743074; calls by dose curve;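 also: HEK293 cells carrying ER-alpha-UAS-bla reporter stimulated with 17beta-estradiol; nearly all actives have a fitted effect of over 45% in size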)
[6] = biological target: Estrogen receptor (Homo sapiens) (UniProt P03372); test: qHTS assay to identify small molecule agonists of the estrogen receptor alpha (ER-alpha) signaling pathway (AID 743075; calls by dose curve;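 also: HEK293 GripTite cells with ER-alpha and UAS-driven beta-lactamase reporter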)
[7] = biological target: Estrogen receptor (Homo sapiens) (UniProt P03372); test: qHTS assay to identify small molecule agonists of the estrogen receptor alpha (ER-alpha) signaling pathway using the BG1 cell line (AID 743079); also: nearly all actives have a fitted effect of over 20% in size
[8] = qHTS assay to identify small molecule antagonists of the estrogen receptor alpha (ER-alpha) signaling pathway using the BG1 cell line (AID 743080; calls by dose curve;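 also: BG1 cells stimulated with 17beta-estradiol alongside compound; series mostly up to about 70 µM; nearly all actives have a fitted effect of over 25% in size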)
Method in brief: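 Seeding, 24 h rest, compound transfer from DMSO, 17beta-estradiol addition, 21.5 h incubation, CellTiter-Fluor (30 min, 37 C), then ONE-Glo (30 min, room temperature): this sequence was run on BG1-Luc-4E2 reporter cells.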

[9] = qHTS assay to identify small molecule antagonists of the estrogen receptor alpha (ER-alpha) signaling pathway using the BG1 cell line - cell viability counter screen (AID 743081);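 also: compound given together with 17beta-estradiol as the ER stimulus; series mostly up to about 70 µM; nearly all actives have a fitted effect of over 45% in size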
Aromatase (Homo sapiens) = Aromatase (Homo sapiens) (UniProt P11511); test: qHTS assay to identify aromatase inhibitors (AID 743083); also: nearly all actives have a fitted effect of over 55% in size; also: potency is read from the fitted curve at half-maximal effect

Measured: Potency

Aromatase (Homo sapiens), sequence (P11511 whole entry, looked up): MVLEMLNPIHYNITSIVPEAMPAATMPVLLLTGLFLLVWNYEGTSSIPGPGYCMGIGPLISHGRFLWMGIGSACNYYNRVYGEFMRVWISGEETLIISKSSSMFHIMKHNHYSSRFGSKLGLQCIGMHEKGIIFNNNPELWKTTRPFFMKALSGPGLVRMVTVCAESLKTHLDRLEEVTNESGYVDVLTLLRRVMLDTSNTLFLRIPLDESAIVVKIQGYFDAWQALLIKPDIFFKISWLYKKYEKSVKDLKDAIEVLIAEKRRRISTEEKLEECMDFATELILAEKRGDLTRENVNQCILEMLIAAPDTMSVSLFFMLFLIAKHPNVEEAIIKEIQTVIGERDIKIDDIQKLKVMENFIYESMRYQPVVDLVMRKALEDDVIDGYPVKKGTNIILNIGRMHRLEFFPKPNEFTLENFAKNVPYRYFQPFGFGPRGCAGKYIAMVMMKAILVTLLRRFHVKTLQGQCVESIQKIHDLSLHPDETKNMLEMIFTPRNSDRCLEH
Estrogen receptor (Homo sapiens), sequence (P03372 whole entry, looked up): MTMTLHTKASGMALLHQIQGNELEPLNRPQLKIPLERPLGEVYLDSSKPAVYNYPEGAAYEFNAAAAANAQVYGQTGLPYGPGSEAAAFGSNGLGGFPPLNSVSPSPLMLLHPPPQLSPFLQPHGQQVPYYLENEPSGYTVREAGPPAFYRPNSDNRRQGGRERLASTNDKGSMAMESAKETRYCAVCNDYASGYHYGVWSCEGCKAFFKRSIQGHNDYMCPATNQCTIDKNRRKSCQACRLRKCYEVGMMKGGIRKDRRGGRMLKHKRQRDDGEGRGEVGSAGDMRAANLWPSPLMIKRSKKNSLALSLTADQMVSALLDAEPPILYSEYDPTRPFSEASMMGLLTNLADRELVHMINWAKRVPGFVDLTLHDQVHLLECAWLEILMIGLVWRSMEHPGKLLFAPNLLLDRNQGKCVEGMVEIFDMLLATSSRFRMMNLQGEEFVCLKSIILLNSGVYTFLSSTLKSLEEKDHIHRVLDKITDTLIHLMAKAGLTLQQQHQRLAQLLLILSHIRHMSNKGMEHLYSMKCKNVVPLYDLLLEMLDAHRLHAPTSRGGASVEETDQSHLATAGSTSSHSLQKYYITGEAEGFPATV

CCCC1CCC(=O)CC1
inactive: all assays above

O=C(O)c1ccc2cc(C(=O)O)ccc2c1
inactive: all assays above

O=C(O)c1cccc(C(F)(F)F)c1
inactive: all assays above

CC[N+](CC)(CC)CCOC(=O)C(C1CCCC1)C1CCCC1
inactive: all assays above

CCC(=O)OC(=O)CC
inactive: all assays above

Clc1nnc(Cl)c2ccccc12
not listed: [8] | [9]
inactive: all other assays above

CC(CCc1ccccc1)NCC(O)c1ccc(O)c(C(N)=O)c1 (stereo unspecified)
active: [1] 30.6 µM
not listed: [9]
inactive: all other assays above

CCCCOC(=O)CO
inactive: all assays above

O=C(O)[C@H](O)[C@@H](O)[C@H](O[C@@H]1O[C@H](CO)[C@H](O)[C@H](O)[C@H]1O)[C@H](O)CO
not listed: [9]
inactive: all other assays above

CC(=O)OCC=C(C)C
inactive: all assays above

CCC(COC(=O)CCS)(COC(=O)CCS)COC(=O)CCS
inactive: all assays above

O=C(Oc1ccccc1)Oc1ccccc1
inactive: all assays above

Clc1ccnc(Cl)n1
inactive: all assays above

C=Cc1cccc(C)c1
inactive: all assays above

O=C(O)c1cc(=O)c2ccccc2o1
inactive: all assays above

Cc1c(C)c2c(c(C)c1O)CC[C@@](C)(CCC[C@H](C)CCC[C@H](C)CCCC(C)C)O2
inactive: all assays above

Cc1cc(-n2nc3ccc(Cl)cc3n2)c(O)c(C(C)(C)C)c1
inactive: [1] | [2] | [3] | [5] | [9]

CCCCCCCCCCCCOC(=O)c1ccc(O)cc1
active: [1] 30.9 µM | [2] 27.5 µM | [4] 44 µM [inconclusive] | Aromatase (Homo sapiens) 30.9 µM
inactive: [5] | [6] | [7] | [9]

Cc1ccc(C(=O)O)cc1
inactive: [1] | [2] | [3] | [5] | [9] | Aromatase (Homo sapiens)

C[C@@H](O)[C@H](N)C(=O)O
inactive: [1] | [2] | [3] | [5] | [9] | Aromatase (Homo sapiens)
